# Laboratory results published in PubChem BioAssay AID1626 (SRMLSC, 2009).
# About 2,000 (0.91%) of roughly 220,000 compounds were called active. Another 2% or so got no clear call; they are omitted. Only a sample is shown. Results with a measured potency or affinity are listed apart. Unmarked numbers belong to inactive results. No stated cut-off is given here; in the data, inconclusive means inhibition above about 80% without an active follow-up result; inactive means below that; test concentration not stated here.
# Experiment: M. tuberculosis H37Rv growth inhibitors, H37Rv strain (AID 1626);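 further: bacteria incubated seven days before Alamar blue readout; 0% = bacteria only wells and 100% = bacteria with antibiotic wells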
# Settings: active compounds read high, concentration not given here
row,Compound,inhibition [%]
1,COc1ccc(CNC(=O)COC(=O)c2cncc(Br)c2)cc1,-4.32
2,Cc1nc2cc(O)ccc2n1C,-5.57
3,COc1ccc(CNC(=O)c2cc(-c3ccncc3)nc3c(C)cc(C)cc23)cc1OC,6.31
4,COc1cccc(NC(=O)c2cc(-c3cccnc3)nc3c(Cl)cccc23)c1,-0.99
5,Cc1ccc(-c2cc(C(=O)Nc3cc(C)on3)c3ccccc3n2)cc1,6.46
6,Cc1cc(NC(=O)c2cc(-c3cccnc3)nc3c(C)c(C)ccc23)no1,13.3
7,COc1ccc(N(C(C)C(=O)Nc2cccnc2)S(C)(=O)=O)cc1 (stereo not drawn),-6.21
8,Cc1cc(C)c2nc(N3CCC(C(=O)N4CCN(C(=O)c5ccco5)CC4)CC3)sc2c1,-2.47
9,O=C(NCc1cccc(Cl)c1)c1cc(COc2ccc3ncccc3c2)on1,58.2
10,COc1ccc(-n2nnc3c(=O)n(Cc4cccc(C)c4)cnc32)cc1,-11.3
11,CCSc1nnc(-c2ccc(Cl)cc2Cl)o1,4.11
12,CCOC(=O)C(C)Sc1ncc(OC)c(Sc2ccc(Cl)cc2)n1 (stereo not drawn),7.19
13,COc1ccccc1-c1nnc(SCC(=O)OC(C)C)o1,58.4
14,CC(C)OC(=O)CSc1nnc(-c2ccc(Cl)cc2Cl)n1N,-12.6
15,CCCOC(=O)CSc1nnc(-c2ccccc2Cl)o1,42.3
16,CCOC(=O)CSc1nnc(-c2cccc(Cl)c2)n1CC,-1.18
17,CCOC(=O)CSc1ncc(-c2ccccc2)cn1,15
18,CCOC(=O)C(C)Sc1ncc(-c2ccccc2)cn1 (stereo not drawn),-6.07
19,O=C(CN1C(=O)c2cccc3cccc1c23)Nc1ccc(S(=O)(=O)Nc2nccs2)cc1,-0.34
20,COC(=O)c1ccc(/C=N/OCC(=O)NC2CCCC(C)C2C)cc1 (stereo not drawn),10.8
21,O=C(CSc1nc(-c2ccccc2)cs1)NCc1ccco1,3.71

row,Compound,inhibition [%]
1,COc1ccc(CC(=O)NC(C)(C)CC(C)=O)cc1OC,6.3
2,CSc1ccc(-c2nnn(Cc3ccc(C)cc3)n2)cc1,-7.23
3,C=CCSc1nc(-c2ccc(OC)cc2)c(C#N)c(=O)n1CC=C,15.4
4,COc1ccc(/C=C/C(=O)NCC(=O)n2nc(C)cc2C)cc1,-7.73
5,COc1ccc2[nH]c(=O)c(CN(C)C(=O)C3CCCCC3)cc2c1,4.58
6,O=C1NC(=O)C2C1C(c1cccs1)NN2Cc1ccccc1 (stereo not drawn),3.37
7,Cc1nn(CCC#N)c(NC(=O)c2ccc(Cl)cc2)c1P(=O)(Nc1ccc([N+](=O)[O-])cc1)N1CCOCC1 (stereo not drawn),-25.7
8,COc1ccc(-c2c(=O)n(OCc3ccccc3[N+](=O)[O-])c3ccccc3[n+]2[O-])c(OC)c1,2.69
9,CCCNCc1cc(OC)c(OCc2ccccc2)cc1Br,6.93
10,CCN1CCN(c2cc(C(C)C)nc3c(-c4ccccc4)c(C)nn23)CC1,11.2
11,Cc1nn2c(N3CCN(C(=O)c4ccco4)CC3)cc(C(C)(C)C)nc2c1-c1ccccc1,32.7
12,Cc1nn2c(N3CCN(C4CCCC4)CC3)cc(C(C)(C)C)nc2c1-c1ccccc1,8.34
13,Cc1cc(N2CCN(Cc3ccccc3)CC2)n2nc(C)c(-c3ccccc3)c2n1,-3.83
14,O=C(CCc1ccccc1)NC1CCSC1=O (stereo not drawn),-9.93
15,NC1=NC[C@@H](Cc2ccc(O)cc2)N1CCC12CC3CC(CC(C3)C1)C2,20.2
16,NC1=NC[C@H](Cc2ccc(O)cc2)N1CC1CCCCC1,-3.49
17,NC1=NC[C@@H](Cc2ccc(O)cc2)N1CCc1cc(C(F)(F)F)cc(C(F)(F)F)c1,11.5
18,FC(F)(F)c1cc(CCN2C(=S)NC[C@@H]2CC2CCCCC2)cc(C(F)(F)F)c1,-1.6
19,NC1=NC[C@H](c2ccccc2)N1CCCCC1CCCCC1,52.1
20,CCCCN1C(N)=NC[C@@H]1Cc1ccc(O)cc1,-2.68
21,NC1=NC[C@H](Cc2ccccc2)N1CC1CCCCC1,-8.5

row,Compound,inhibition [%]
1,NC1=NC[C@@H](Cc2ccc(O)cc2)N1CC1CCCCC1,-0.61
2,COC(=O)c1ccc(COc2ccccc2/C=C(\C#N)C(=O)NC(C)C)cc1,4.92
3,COc1ccc(-n2c(O)c(C(C)=NCc3ccco3)c(=O)[nH]c2=O)cc1,2.3
4,CCOC(=O)C1=C(CSc2nc(-c3ccccc3)ccc2C#N)OC(N)=C(C#N)C1c1ccccc1 (stereo not drawn),-11.5
5,CCn1c(CCc2nc3ccccc3[nH]2)n[nH]c1=S,-3.65
6,COc1ccccc1NC(=O)N1CCN(c2ccnc3cc(Cl)ccc23)CC1,9.81
7,Cc1ccc(F)cc1NC(=O)N1CCN(c2ccnc3cc(Cl)ccc23)CC1,25.6
8,Cc1cccc(Cl)c1NC(=O)N1CCN(c2ccnc3cc(Cl)ccc23)CC1,0.44
9,CC(=O)N1CCN(c2ccnc3cc(Cl)ccc23)CC1,-0.19
10,O=C(N/N=C/c1ccc2c(c1)OCO2)c1cc(-c2ccccc2)nc2ccccc12,9.28
11,CC1CCCCC1NC(=O)COc1ccc(-n2cnnn2)cc1 (stereo not drawn),3.54
12,COc1ccc(/C=N/NC(=O)Cn2cnc3c2c(=O)n(C)c(=O)n3C)cc1,0.48
13,CCc1ccc(C(C(=O)NC(C)(C)CC)N(Cc2ccco2)C(=O)Cn2nnc3ccccc32)cc1 (stereo not drawn),2.42
14,COc1ccc(NS(=O)(=O)c2ccc(Cl)c(NC(=O)c3cccnc3Cl)c2)cc1,9.9
15,O=[N+]([O-])c1cccc2c(Cl)ccnc12,-5.33
16,Cc1ccc(NCCC(=O)c2ccc(Cl)cc2)cc1,51.3
17,Cc1ccc(O)c(C(=O)CC(=O)c2cccc(F)c2)c1,62.1
18,CC(C)(C)c1ccc(C(=O)NNC(=O)c2ccc(Cl)cc2)cc1,1.17
19,Cc1ccc(C(=O)CNc2ccc(Cl)cc2)cc1,-1.34
20,Cc1ccc(C(=O)CC(=O)c2ccc(C(C)(C)C)cc2)cc1,3.46
21,Cc1ccc(C(=O)CNc2cccc(Cl)c2)cc1,-5.8
